Laboratory results from PubChem BioAssay.
Active and inactive are the calls of the source. Unless noted, how the calls were made is not given here.

Experiments:
[1] = A549 cell viability effects, profiling panel, calcein-AM fluorescence, 48 h, basal (AID 1162); conditions: higher = more signal; further: test concentration not given here
[2] = adipocyte viability effects, profiling panel, cell-based, 3T3-L1 adipocytes, calcein-AM fluorescence, 48 h, basal (AID 1163); conditions: 3T3-L1 adipocytes viability, higher = more signal; further: test concentration not given here
[3] = HepG2 cell viability effects, profiling panel, calcein-AM fluorescence, 48 h, basal (AID 1164); conditions: higher = more signal; further: test concentration not given here
[4] = MM1S cell viability effects, profiling panel, calcein-AM fluorescence, 48 h, basal (AID 1165); conditions: higher = more signal;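 further: viability of MM1S multiple myeloma cells under basal unstimulated conditions; test concentration not given here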
[5] = basal RPMI8226 viability, no added stimulus, profiling panel, cell-based, calcein-AM fluorescence, 48 h, PK04 Diversity Set (AID 1166); conditions: RPMI8226 myeloma viability, higher = more signal;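 further: cells grown under basal conditions without added stimulus; test concentration not given here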
[6] = basal HepG2 mitochondrial membrane potential changes, profiling panel, cell-based, JC-1 fluorescence, 24 h, 100 nL compound (AID 1167); conditions: higher = more signal; further: test concentration not given here
[7] = basal 3T3-L1 adipocyte mitochondrial potential changes, profiling panel, cell-based, JC-1 fluorescence, 3T3-L1 adipocytes, 24 h, 100 nL compound (AID 1168); conditions: JC-1 mitochondrial fluorescence, higher = more signal, called active from +8 up or from −8 down; further: test concentration not given here
[8] = basal RPMI8226 mitochondrial membrane potential changes, profiling panel, cell-based, JC-1 fluorescence, 24 h, 100 nL compound (AID 1169); conditions: RPMI8226 myeloma, JC-1 mitochondrial potential fluorescence, higher = more signal; further: test concentration not given here
[9] = basal MM1S mitochondrial membrane potential changes, profiling panel, cell-based, JC-1 fluorescence, 24 h, 100 nL compound (AID 1170); conditions: higher = more signal; further: test concentration not given here
[10] = A549 lung cancer cell viability effects, profiling panel, resazurin fluorescence, 24 h, PK04 Diversity Set (AID 1171); conditions: higher = more signal, called active from +8 up or from −8 down; further: test concentration not given here
[11] = HepG2 liver cancer cell viability effects, profiling panel, resazurin fluorescence, 24 h, PK04 Diversity Set (AID 1172); conditions: higher = more signal; further: test concentration not given here
[12] = basal S. cerevisiae growth modulation, no modifier, primary screen, OD600, strain BY4716, 24 h, basal condition (AID 1173); conditions: OD600, 24 h, higher = more signal, called active from +8 up or from −8 down
[13] = MM1S myeloma cell viability, profiling panel, resazurin fluorescence, basal, 24 h, PK04 Diversity Set (AID 1174); conditions: higher = more signal, called active from +8 up or from −8 down;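 further: MM1S multiple myeloma cell line; test concentration not given here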
[14] = target: Dihydroorotate dehydrogenase (quinone), mitochondrial (Plasmodium falciparum (isolate 3D7)) (UniProt Q08210); test: PfDHODH enzyme inhibitors, primary screen, biochemical, C-terminal His tag, absorbance 600 nm (AID 1175); conditions: DCIP absorbance 600 nm, higher = more signal, called active from +8 up or from −8 down;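 further: recombinant parasite enzyme with a five histidine tag at its C terminus; test concentration not given here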
Chain of Dihydroorotate dehydrogenase (quinone), mitochondrial (Plasmodium falciparum (isolate 3D7)) (Q08210 whole entry, looked up): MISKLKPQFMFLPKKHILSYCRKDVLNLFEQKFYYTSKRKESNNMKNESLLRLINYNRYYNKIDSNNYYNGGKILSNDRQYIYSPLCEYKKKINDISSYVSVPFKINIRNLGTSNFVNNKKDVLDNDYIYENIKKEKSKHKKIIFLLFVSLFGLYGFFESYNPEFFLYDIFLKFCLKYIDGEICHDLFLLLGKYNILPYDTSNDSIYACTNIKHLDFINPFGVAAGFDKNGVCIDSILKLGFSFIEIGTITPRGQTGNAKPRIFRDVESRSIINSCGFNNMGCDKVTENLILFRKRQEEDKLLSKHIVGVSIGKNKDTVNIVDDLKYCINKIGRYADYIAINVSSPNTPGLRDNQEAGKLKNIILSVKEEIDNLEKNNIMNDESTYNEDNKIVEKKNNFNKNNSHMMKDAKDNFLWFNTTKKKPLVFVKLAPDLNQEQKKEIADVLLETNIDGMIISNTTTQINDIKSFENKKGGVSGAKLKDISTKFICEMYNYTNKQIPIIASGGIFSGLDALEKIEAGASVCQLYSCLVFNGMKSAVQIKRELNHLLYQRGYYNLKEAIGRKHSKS

[15] = P. aeruginosa biofilm formation inhibitors, primary screen, strain PAO1, LB-PBS medium, absorbance 600 nm (AID 1176); further: test concentration not given here; conditions: P. aeruginosa PAO1 growth/biofilm, A600, 12 h; higher = more signal
[16] = S. cerevisiae RM11-1a growth modifiers, primary screen, strain RM11-1a, OD600, basal, 24 h (AID 1177); conditions: OD600, 24 h, higher = more signal, called active from +8 up or from −8 down;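 further: cultures grown under basal conditions with no added stressor; test concentration not given here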
[17] = E. coli acrAB mutant growth effects, primary screen, E. coli filamentation inducers, strain DRC39, OD650, 24 h (AID 1178); conditions: higher = more signal, called active from +8 up or from −8 down;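 further: growth measured as culture turbidity by optical density at 650 nm; test concentration not given here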
[18] = E. coli acrAB mutant growth effects, primary screen, E. coli filamentation inducers, strain DRC39, OD650, 48 h (AID 1179);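 further: screen aims at cell division blockers that make cells filament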; conditions: E. coli DRC39 delta-acrAB growth, higher = more signal, called active from +8 up or from −8 down
[19] = RPMI8226 myeloma cell viability, profiling panel, resazurin fluorescence, basal, 24 h, PK04 Diversity Set (AID 1180); conditions: higher = more signal;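 further: RPMI8826 multiple myeloma cell line at 5000 cells per well; test concentration not given here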
[20] = target: E3 ubiquitin-protein ligase XIAP (Homo sapiens) (UniProt P98170); test: XIAP binders, primary screen, biophysical, small-molecule microarray, fluorescence 635 nm (AID 1181); conditions: small-molecule microarray binding, higher = more signal;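 further: score merges 667 nm emission and signal to noise over triplicate slides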
Chain of E3 ubiquitin-protein ligase XIAP (Homo sapiens) (P98170 whole entry, looked up): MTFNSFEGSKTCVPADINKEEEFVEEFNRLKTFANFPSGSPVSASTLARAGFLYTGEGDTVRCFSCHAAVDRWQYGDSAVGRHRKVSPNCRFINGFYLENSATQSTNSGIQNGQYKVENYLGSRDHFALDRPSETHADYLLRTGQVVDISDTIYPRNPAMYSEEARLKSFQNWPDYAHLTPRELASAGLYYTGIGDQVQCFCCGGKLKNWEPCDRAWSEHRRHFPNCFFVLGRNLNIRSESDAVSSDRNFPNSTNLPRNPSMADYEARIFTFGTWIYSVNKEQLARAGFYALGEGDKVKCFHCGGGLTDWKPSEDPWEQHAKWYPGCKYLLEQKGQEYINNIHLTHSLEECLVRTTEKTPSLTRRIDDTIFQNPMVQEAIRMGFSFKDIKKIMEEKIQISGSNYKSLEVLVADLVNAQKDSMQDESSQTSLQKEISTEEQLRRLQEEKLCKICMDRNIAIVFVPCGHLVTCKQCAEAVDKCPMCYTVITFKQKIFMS

SMILES	z-score [1]	z-score [2]	z-score [3]	z-score [4]	z-score [5]	z-score [6]	z-score [7]	z-score [8]	z-score [9]	z-score [10]	z-score [11]	z-score [12]	z-score [13]	composite z-score [14]	z-score [15]	z-score [16]	z-score [17]	z-score [18]	z-score [19]	composite z-score [20]
C=C(/C(=C/C[C@H](OC(=O)c1ccncc1)c1cccc(OCCO)c1)c1cnc2ccccc2c1)C(C)C	-1.69	-1.31	-3.17	-3.07	-2.93	-0.437	-0.649 (inactive)	-0.0462	-0.888	-1.68 (inactive)	-0.982	-18.5 (active)	-1.09 (inactive)	-25.3 (active)	0.285 (inactive)	-22.1 (active)	0.116 (inactive)	-0.147 (inactive)	-0.911	0.329
C=CCOC(=O)[C@H]1[C@@H]2C(=O)O[C@@H](c3ccccc3)[C@@H](c3ccccc3)N2[C@@H](c2ccc(OCCOC(=O)[C@H]3C[C@H]4C(=O)N[C@@H](CCCCNC(C)=O)C(=O)N4[C@H]3c3cccc(OCCO)c3)cc2)[C@]12C(=O)Nc1ccc(I)cc12	0.0973	1.5	-0.621	0.035	-0.665	-1.91	0.622 (inactive)	-0.676	-0.519	-0.342 (inactive)	-0.821	1.2 (inactive)	-0.682 (inactive)	1.34 (inactive)	2.63 (inactive)	1.59 (inactive)	-0.817 (inactive)	-1.2 (inactive)	-0.538	-0.0228
COCC(=C=CC[C@H](O)c1cccc(OCCO)c1)C[C@H](O)COCc1ccccc1	0.276	-0.48	0.0978	0.103	-0.557	-0.487	-0.3 (inactive)	0.191	-0.701	-0.359 (inactive)	-0.136	-1.76 (inactive)	-0.0529 (inactive)	-1.65 (inactive)	0.838 (inactive)	-0.496 (inactive)	-0.0164 (inactive)	0.0211 (inactive)	0.0473	0.0736
COCCOC(=O)N1C(=O)[C@@]2(c3cc(C#CCNC(N)=O)ccc31)[C@H](c1ccc(OCCO)cc1)N1[C@H](c3ccccc3)[C@H](c3ccccc3)OC(=O)[C@H]1[C@@H]2C(=O)NC[C@H](O)c1ccccc1	-1.31	0.494	-0.542	-0.193	-0.158	-1.49	0.17 (inactive)	0.235	-0.391	0.32 (inactive)	0.637	1.82 (inactive)	0.0592 (inactive)	-1.88 (inactive)	2.18 (inactive)	1.54 (inactive)	0.48 (inactive)	-0.532 (inactive)	-0.45	-0.153
COCCOC(=O)N1C(=O)[C@@]2(c3cc(C#CCCO)ccc31)[C@H](C(N)=O)[C@H]1C(=O)O[C@H](c3ccccc3)[C@H](c3ccccc3)N1[C@@H]2c1ccc(OCCO)cc1	0.518	0.0809	0.325	-0.971	-0.859	-1.78	0.959 (inactive)	-0.505	-0.0622	-0.0958 (inactive)	-0.639	1.21 (inactive)	-0.479 (inactive)	0.46 (inactive)	1.56 (inactive)	2.16 (inactive)	-0.138 (inactive)	0.386 (inactive)	-0.621	0.409
C=CCC(OC(C)=O)[C@@H]1[C@@H](N(Cc2cccc3ccccc23)C(=O)Cc2ccc(F)cc2)c2cc(OCCCO)ccc2N1C(=O)c1ccc(-c2ccccc2)cc1 (stereo not given in full)	-0.546	0.905	0.111	0.867	-0.61	1.35	-0.389 (inactive)	-0.104	0.302	0.736 (inactive)	-0.271	0.388 (inactive)	-0.0279 (inactive)	0.366 (inactive)	0.231 (inactive)	-0.163 (inactive)	-0.386 (inactive)	-0.0169 (inactive)	0.336	0.0623
C=CCC(OC(C)=O)[C@@H]1[C@@H](N(Cc2cccc3ccccc23)C(=O)c2ccc(-c3ccccc3)cc2)c2cc(OCCCO)ccc2N1C(=O)c1ccc(-c2ccccc2)cc1 (stereo not given in full)	0.512	0.842	0.515	-0.484	0.294	0.78	-1.97 (inactive)	0.603	0.0821	0.654 (inactive)	-0.132	-0.166 (inactive)	0.116 (inactive)	-0.948 (inactive)	0.055 (inactive)	-0.929 (inactive)	-0.277 (inactive)	-0.228 (inactive)	0.0263	-0.114
COc1ccc(CCNC(=O)[C@@]2(Cc3ccccc3I)c3ccccc3C(=O)N(Cc3ccccc3Cl)[C@H]2c2ccc(CO)cc2)cc1	-0.613	-0.073	-0.63	-3.36	-1.92	0.962	0.119 (inactive)	-0.0808	-0.413	0.109 (inactive)	-0.0135	-0.564 (inactive)	0.0755 (inactive)	-0.902 (inactive)	0.751 (inactive)	-0.377 (inactive)	-0.432 (inactive)	-0.638 (inactive)	-0.978	0.262
CN(C)C(=O)[C@]1(CCS(=O)(=O)c2ccccc2)N=C(c2ccc(OCCCO)cc2)O[C@@H]1c1ccccc1	-1.05	1.02	-0.416	-0.675	-0.76	1.34	-0.132 (inactive)	-0.783	-1.24	-0.482 (inactive)	1.4	-0.265 (inactive)	-0.342 (inactive)	0.524 (inactive)	-0.484 (inactive)	-0.315 (inactive)	0.582 (inactive)	-0.0986 (inactive)	-0.155	0.0651
